# The entries come from a sample that favours the strongest signals as a whole.
# Columns and labels:
# Test in all cases: glycan array binding signal (z-score within array); higher = stronger binding
# Conditions in all cases: glycan notation: IUPAC condensed, linker removed
# [1] = target: Fuc(a1-2)Gal(b1-4)GlcNAc(b1-2)Man(a1-3)[Fuc(a1-2)Gal(b1-4)GlcNAc(b1-2)Man(a1-6)]Man(b1-4)GlcNAc(b1-4)GlcNAc
# How it was run: (§1)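 Columns mapping to the same glycan were averaged after glycan names were converted to IUPAC-condensed notation. The data come from 3228 arrays in the Consortium for Functional Glycomics database, limited to those with an available protein sequence. Binding is reported as a within-array Z-score averaged across arrays of one protein sequence and across linkers.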
# [2] = target: Fuc(a1-2)Gal(b1-4)[Fuc(a1-3)]GlcNAc(b1-2)Man(a1-3)[Fuc(a1-2)Gal(b1-4)[Fuc(a1-3)]GlcNAc(b1-2)Man(a1-6)]Man(b1-4)GlcNAc(b1-4)[Fuc(a1-6)]GlcNAc
# How it was run: as §1
# [3] = target: Fuc(a1-2)Gal(b1-4)[Fuc(a1-3)]GlcNAc(b1-3)GalNAc
# How it was run: as §1
# [4] = target: Fuc(a1-2)Gal3S(b1-4)GlcNAc
# How it was run: as §1
# Fuc(a1-2)Gal6S(b1-4)Glc = target: Fuc(a1-2)Gal6S(b1-4)Glc
# How it was run: as §1
# [5] = target: Fuc(a1-2)[GalNAc(a1-3)]Gal(b1-4)GlcNAc(b1-2)Man(a1-3)[Fuc(a1-2)[GalNAc(a1-3)]Gal(b1-4)GlcNAc(b1-2)Man(a1-6)]Man(b1-4)GlcNAc(b1-4)[Fuc(a1-6)]GlcNAc
# How it was run: as §1
# [6] = target: Fuc(a1-3)[Gal(b1-4)]GlcNAc(b1-2)Man(a1-3)[Fuc(a1-3)[Gal(b1-4)]GlcNAc(b1-2)Man(a1-6)]Man(b1-4)GlcNAc(b1-4)[Fuc(a1-6)]GlcNAc
# How it was run: as §1
# Gal(a1-3)Gal(b1-4)GlcNAc = target: Gal(a1-3)Gal(b1-4)GlcNAc
# How it was run: as §1
# [7] = target: Gal(a1-3)Gal(b1-4)GlcNAc(b1-2)Man(a1-3)[Gal(a1-3)Gal(b1-4)GlcNAc(b1-2)Man(a1-6)]Man(b1-4)GlcNAc(b1-4)GlcNAc
# How it was run: as §1
# [8] = target: Gal(a1-4)Gal(b1-3)GlcNAc(b1-2)Man(a1-3)[Gal(a1-4)Gal(b1-3)GlcNAc(b1-2)Man(a1-6)]Man(b1-4)GlcNAc(b1-4)GlcNAc
# How it was run: as §1
# [9] = target: Gal(a1-4)Gal(b1-4)GlcNAc(b1-2)Man(a1-3)[Gal(a1-4)Gal(b1-4)GlcNAc(b1-2)Man(a1-6)]Man(b1-4)GlcNAc(b1-4)GlcNAc
# How it was run: as §1
# Gal(b1-3)Gal(b1-4)GlcNAc = target: Gal(b1-3)Gal(b1-4)GlcNAc
# How it was run: as §1
# [10] = target: Gal(b1-3)GalNAc(b1-3)Gal(a1-4)Gal(b1-4)Glc
# How it was run: as §1
# Gal(b1-3)GlcNAc(b1-2)Man = target: Gal(b1-3)GlcNAc(b1-2)Man
# How it was run: as §1
# [11] = target: Gal(b1-3)GlcNAc(b1-2)Man(a1-3)[Gal(b1-3)GlcNAc(b1-2)Man(a1-6)]Man(b1-4)GlcNAc(b1-4)GlcNAc
# How it was run: as §1
# [12] = target: Gal(b1-3)[Fuc(a1-4)]GlcNAc(b1-2)Man(a1-3)[Gal(b1-3)[Fuc(a1-4)]GlcNAc(b1-2)Man(a1-6)]Man(b1-4)GlcNAc(b1-4)[Fuc(a1-6)]GlcNAc
# How it was run: as §1
# [13] = target: Gal(b1-4)GalNAc(a1-3)[Fuc(a1-2)]Gal(b1-4)GlcNAc
# How it was run: as §1
# [14] = target: Gal(b1-4)GlcNAc(b1-2)Man(a1-3)Man(b1-4)GlcNAc(b1-4)GlcNAc
# How it was run: as §1
# [15] = target: Gal(b1-4)GlcNAc(b1-2)Man(a1-3)[Gal(b1-4)GlcNAc(b1-2)Man(a1-6)]Man(b1-4)GlcNAc(b1-4)[Fuc(a1-6)]GlcNAc
# How it was run: as §1
# [16] = target: Gal(b1-4)GlcNAc(b1-2)Man(a1-6)[GlcNAc(b1-2)Man(a1-3)]Man(b1-4)GlcNAc(b1-4)GlcNAc
# How it was run: as §1
# [17] = target: Gal(b1-4)GlcNAc(b1-2)[Gal(b1-4)GlcNAc(b1-6)]Man(a1-6)[Gal(b1-4)GlcNAc(b1-2)Man(a1-3)]Man(b1-4)GlcNAc(b1-4)GlcNAc
# How it was run: as §1
# [18] = target: Gal(b1-4)GlcNAc(b1-3)Gal(b1-4)GlcNAc(b1-2)Man(a1-3)[Gal(b1-4)GlcNAc(b1-3)Gal(b1-4)GlcNAc(b1-2)Man(a1-6)]Man(b1-4)GlcNAc(b1-4)[Fuc(a1-6)]GlcNAc
# How it was run: as §1
# [19] = target: Gal(b1-4)GlcNAc(b1-3)Gal(b1-4)GlcNAc(b1-2)[Gal(b1-4)GlcNAc(b1-3)Gal(b1-4)GlcNAc(b1-6)]Man(a1-6)[Gal(b1-4)GlcNAc(b1-3)Gal(b1-4)GlcNAc(b1-2)Man(a1-3)]Man(b1-4)GlcNAc(b1-4)GlcNAc
# How it was run: as §1
# [20] = target: Gal(b1-4)GlcNAc(b1-3)Gal(b1-4)GlcNAc(b1-3)Gal(b1-4)GlcNAc(b1-3)Gal(b1-4)GlcNAc(b1-2)Man(a1-3)[Gal(b1-4)GlcNAc(b1-3)Gal(b1-4)GlcNAc(b1-3)Gal(b1-4)GlcNAc(b1-3)Gal(b1-4)GlcNAc(b1-2)Man(a1-6)]Man(b1-4)GlcNAc(b1-4)[Fuc(a1-6)]GlcNAc
# How it was run: as §1
binder,measurement,setting,value
PX9961T-pdi-555-33-555 (Parabacteroides distasonis) (protein) FDEETAFQSPTLVYVNTVASLYNNMFKIMGNDRHVYDLNTFSSDEAMLPCRIGDWEDGGLWQNIFLHRWGTMNDLTKNSWDFLYEQIGKCNQSVDKLQAFAEEQPDVEYFKVYLEEVRAVRAFFYYELLDLFARVPLVTSSTTPMSEVKQSERSVVFNFVRSELEEALPYLSDNRSNQKGEYYGRITKPVAYMILAKLALNAEVYADDNWTDGNRPAGKNIKFTVDGKEMNAWEATIAYVDKLEALGYKLQGNFSENFAVANETSVENIFTVPMDPVAYPDAKDYNLVRTRHYDHATAYGQSGWNGSCATVKAMNVFKFGTADEDPRCKLTYFTGEVTGPDGKTIYTEWDGQKVPLKYEPNAPKVYMDASDGLLVKTAGARMAKYEFDQNAQDGGNLHGNDCVIFRFADALLMKAEAKIRLGQNGDDEVNQVRNRVGAKPLQNVTLDTLLDERMLELAWEGVRRQDLIRFGKFTEATVDRYVGVKHFASSLDYQEDKTGYTTVFSIYADILSLNPNLTQNPGY,glycan array binding signal (z-score),[1],1.91
same,glycan array binding signal (z-score),[2],0.323
same,glycan array binding signal (z-score),[3],-0.359
same,glycan array binding signal (z-score),[4],-0.354
same,glycan array binding signal (z-score),Fuc(a1-2)Gal6S(b1-4)Glc,-0.589
same,glycan array binding signal (z-score),[5],2.12
same,glycan array binding signal (z-score),[6],-0.637
same,glycan array binding signal (z-score),Gal(a1-3)Gal(b1-4)GlcNAc,0.037
same,glycan array binding signal (z-score),[7],0.963
same,glycan array binding signal (z-score),[8],2.7
same,glycan array binding signal (z-score),[9],1.51
same,glycan array binding signal (z-score),Gal(b1-3)Gal(b1-4)GlcNAc,-0.663
same,glycan array binding signal (z-score),[10],-0.576
same,glycan array binding signal (z-score),Gal(b1-3)GlcNAc(b1-2)Man,0.661
same,glycan array binding signal (z-score),[11],-0.248
same,glycan array binding signal (z-score),[12],-0.151
same,glycan array binding signal (z-score),[13],-0.527
same,glycan array binding signal (z-score),[14],-0.441
same,glycan array binding signal (z-score),[15],0.171
same,glycan array binding signal (z-score),[16],-0.306
same,glycan array binding signal (z-score),[17],-0.161
same,glycan array binding signal (z-score),[18],0.672
same,glycan array binding signal (z-score),[19],1.53
same,glycan array binding signal (z-score),[20],0.109

# Source: the supplement of paper PMC8728848
